Screening results deposited in PubChem BioAssay by Broad Institute.
Sampled rows, rich in hits. Any-hit rate of the full collection: about 7.8%.
NOMO-1 viab: STK33 inhibitor candidate reducing NOMO-1 cell viability. NOMO-1 AML viability, CellTiter-Glo luminescence, 72 h. inhibition, % (concentration not given with the values). 7.5% of 37,000 active. AID 2330; in the data active = inhibition above about 80%; inconclusive = no clear call, values can overlap the other calls
Shh pathway inh: blocks Sonic Hedgehog signaling | Shh-LIGHT2 Gli-luciferase reporter, 30 h | 2.1% of 22,000 active | inhibition, % (test concentration not listed);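 active = mean inhibition across valid replicates above about 65%, limit read from the data; inconclusive = mean under the limit, yet half or more replicates past it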;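 note: pathway switched on by Shh-conditioned medium diluted 1 in 25 in low serum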
MITF inh: inhibitors of MITF. inhibition, % (concentration not given with the values). TRPM1 promoter luciferase, luminescence, 24 h. 0.28% of 37,000 active; in the data active = inhibition above about 85%; inconclusive = no clear call, values can overlap the other calls; inactive = below about 68%;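 note: human melanocyte line stably carrying TRPM1 promoter luciferase reporter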
PD-1 reverse act: activators reversing PD-1 mediated T-cell inhibition; AID 2316; primary human CD4 T cells, PD-L1 beads, CellTiter-Glo 96 h; activation, % (test concentration not listed); 29,000 tested, under 10 active; call rule not given here;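 note: 0% = median vehicle wells and 100% = positive control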
Numbers without * were called inactive; ? = inconclusive; / = not tested or not shown.

SMILES	NOMO-1 viab	Shh pathway inh	MITF inh	PD-1 reverse act
C[C@]12CC[C@H](O)C[C@H]1CC[C@@H]1[C@@H]2CC[C@]2(C)[C@@H](C3=CC(=O)OC3)CC[C@]12O	120*	-20	40	/
C[C@H]1O[C@@H](O[C@H]2[C@@H](O)C[C@H](O[C@H]3[C@@H](O)C[C@H](O[C@H]4CC[C@]5(C)C6CC[C@]7(C)[C@@H](C8=CC(=O)OC8)CC[C@]7(O)C6CC[C@@H]5C4)O[C@@H]3C)O[C@@H]2C)C[C@H](O)[C@@H]1O (some centres not stated)	111*	-15	17	/
CC(=O)OCC(=O)[C@H]1CC[C@H]2[C@@H]3CC[C@H]4C[C@H](O)CC[C@]4(C)[C@H]3C(=O)C[C@]12C	23	-54	16	/
O=C(O)C1C2CCC(O2)C1C(=O)NCCc1ccccc1 (configuration not stated)	69	/	32	-12
COC1CC(OC2CCC3(C)C(CCC4(O)C3CC(OC(=O)c3ccccc3)C3(C)C(O)(C(C)=O)CCC43O)C2)OC(C)C1OC1CC(OC)C(OC2OC(C)C(O)C(OC)C2O)C(C)O1 (configuration not stated)	32	-2	-7	2
CCOC(=O)c1cc(C(C)(C)C)nc(OC(=O)N(C)C)c1C#N	101*	27	0	-1
CC(=O)OC1CCC2(C)C(CC[C@@H]3[C@@H]2CCC2(C)C(C4=CC(=O)OC4)CCC32O)C1 (some centres not stated)	109*	-5	11	-16
CC(C)(O)CCC(=O)[C@](C)(O)[C@H]1[C@H](O)C[C@@]2(C)[C@@H]3CC=C4C(C=C(O[C@@H]5O[C@H](CO)[C@@H](O)[C@H](O)[C@H]5O)C(=O)C4(C)C)[C@]3(C)C(=O)C[C@]12C (some centres not stated)	-10	-5	8	1
C[C@H]1O[C@@H](O[C@H]2CC[C@]3(CO)C4CC[C@]5(C)[C@@H](C6=CC(=O)OC6)CC[C@]5(O)C4CC[C@H]3C2)[C@H](O)[C@H](O)[C@@H]1O (some centres not stated)	/	-21	/	/
CCCC(C)n1[nH]c(=O)c2c1NC(=O)CSC2c1cccc([N+](=O)[O-])c1 (configuration not stated)	15	/	7	3
c1cncc(C2Nc3ccccc3-n3cccc32)c1 (configuration not stated)	72	-41	-31	-6
CO/C1=C/C(C)=C/[C@@H](C)[C@@H](O)[C@@H](C)C/C(C)=C/C=C\[C@H](OC)[C@@H]([C@@H](C)[C@@H](O)[C@H](C)[C@@]2(O)C[C@@H](O)[C@H](C)[C@@H](C(C)C)O2)OC1=O	142*	97*	-61	-33
C[C@]12CC[C@H](O)C[C@H]1CC[C@@H]1[C@@H]2C[C@@H](O)[C@]2(C)[C@@H](C3=CC(=O)OC3)CC[C@]12O	98*	-47	18	-18
O=c1c2ccccc2nc(CSc2ccccn2)n1-c1cccc(C(F)(F)F)c1	16	/	4	0
CO[C@H]1[C@@H](O)[C@@H](C)O[C@@H](OC2CCC3(C)C(CC[C@@H]4[C@@H]3CCC3(C)C(C5=CC(=O)OC5)C(O)CC43O)C2)[C@@H]1O (some centres not stated)	121*	-10	19	-16
CC12CC[C@H]3C(CCC4(O)CC(O)CCC34O)C1(O)CCC2C1=CC(=O)OC1 (some centres not stated)	6	-45	-14	-2
COC1CC(O[C@H]2CC[C@@]3(C)C(CCC4C3CC[C@]3(C)C(C5=CC(=O)OC5)CCC43O)C2)OC(C)C1OC1OC(COC2OC(CO)C(O)C(O)C2O)C(O)C(O)C1O (some centres not stated)	119*	0	9	-6
CC(=O)O[C@H]1CC[C@]2(C=O)[C@H]3CC[C@]4(C)[C@@H](C5=CC(=O)OC5)CC[C@]4(O)[C@@H]3CC[C@]2(O)C1	124*	4	45	-23
O=c1c2ccccc2[se]n1-c1ccccc1	141*	?	9	-58
CC1C/C=C/C2C3OC3(C)C(C)C3C(Cc4ccccc4)NC(=O)C23OC(=O)O/C=C/C(C)(O)C1=O (configuration not stated)	93*	44	41	-26
COc1cc2c3c(c1OC)-c1c(ccc(O)c1O)CC3N(C)CC2 (configuration not stated)	35	-10	0	0
CC(C(=O)Nc1ccc(Cl)cc1C(=O)c1ccccc1)N1C(=O)C2C3C=CC(C3)C2C1=O (configuration not stated)	36	/	19	-4
